Source: PubChem BioAssay (NCATS)
Records with an inconclusive call do not appear. A call without a number means that no potency is given here. Calls of active or inactive are those of the source. Calls come from the whole dose curve.

Experiment: Primary qHTS for inhibitors of MERS-S pseudo-typed particle cell entry (AID 1479149); note: nearly all actives have a fitted effect of over 60% in size; note: potency is the fitted concentration of half-maximal effect
Conditions: MERS-S pseudotyped particle entry, luciferase; series mostly up to 57.1 µM

Compound	Potency
COC(=O)Nc1nc2ccc(C(=O)c3ccccc3)cc2[nH]1	inactive
CN(C)c1ccc(O)c2c1C[C@H]1C[C@H]3[C@H](N(C)C)C(=O)C(C(N)=O)=C(O)[C@@]3(O)C(=O)C1=C2O	inactive
Cc1cc2c(s1)Nc1ccccc1N=C2N1CCN(C)CC1	inactive
C=C1C[C@@H]2[C@H](CC[C@]3(C)C(=O)CC[C@@H]23)[C@@]2(C)C=CC(=O)C=C12	inactive
COC(=O)N[C@H](C(=O)N[C@@H](Cc1ccccc1)[C@@H](O)CN(Cc1ccc(-c2ccccn2)cc1)NC(=O)[C@@H](NC(=O)OC)C(C)(C)C)C(C)(C)C	inactive
CN1CCN(C2=Nc3cc(Cl)ccc3Nc3ccccc32)CC1	inactive
CC(C(=O)O)c1cccc(C(=O)c2ccccc2)c1 (stereo unspecified)	inactive
NS(=O)(=O)c1cc2c(cc1C(F)(F)F)NCNS2(=O)=O	inactive
O=C1CCc2ccc(OCCCCN3CCN(c4cccc(Cl)c4Cl)CC3)cc2N1	11.2 µM (active)
COCCCC/C(=N\OCCN)c1ccc(C(F)(F)F)cc1	inactive
Cc1cccc(Nc2ccccc2C(=O)O)c1C	inactive
Cc1ccnc2c1NC(=O)c1cccnc1N2C1CC1	inactive
CC(C)(C#N)c1cc(Cn2cncn2)cc(C(C)(C)C#N)c1	inactive
CC(c1cc2ccccc2s1)N(O)C(N)=O (stereo unspecified)	inactive
Cc1nc2n(c(=O)c1CCN1CCC(c3noc4cc(F)ccc34)CC1)CCC[C@H]2O	inactive
CC(C)(C(=O)O)c1ccc(C(O)CCCN2CCC(C(O)(c3ccccc3)c3ccccc3)CC2)cc1 (stereo unspecified)	inactive
COc1nc(N)nc2c1ncn2[C@@H]1O[C@H](CO)[C@@H](O)[C@@H]1O	inactive
Cc1ccsc1C(=CCCN1CCC[C@@H](C(=O)O)C1)c1sccc1C	inactive
Cc1ccc(C(=O)c2cc(O)c(O)c([N+](=O)[O-])c2)cc1	inactive

Compound	Potency
CN1CCC[C@@H]1Cc1c[nH]c2ccc(CCS(=O)(=O)c3ccccc3)cc12	inactive
COc1cc(NC(C)CCCN)c2ncccc2c1 (stereo unspecified)	inactive
CC(N)C12CC3CC(CC(C3)C1)C2 (stereo unspecified)	inactive
Cc1cn([C@H]2C[C@H](N=[N+]=[N-])[C@@H](CO)O2)c(=O)[nH]c1=O	inactive
O=C(c1ccccc1)c1ccc2n1CCC2C(=O)O (stereo unspecified)	inactive
Cc1nccn1CC1CCc2c(c3ccccc3n2C)C1=O (stereo unspecified)	inactive
CC(C)NC[C@@H](O)COc1ccc(CC(N)=O)cc1	inactive
CCC1C(=O)OCC1Cc1cncn1C (stereo unspecified)	inactive
CCOC(=O)[C@H](CCc1ccccc1)N[C@@H](C)C(=O)N1Cc2cc(OC)c(OC)cc2C[C@H]1C(=O)O	inactive
C=C(c1ccc(C(=O)O)cc1)c1cc2c(cc1C)C(C)(C)CCC2(C)C	inactive
Clc1ccc(COC(Cn2ccnc2)c2ccc(Cl)cc2Cl)cc1 (stereo unspecified)	25.1 µM (active)
NC12CC3CC(CC(C3)C1)C2	inactive
CC(=O)O[C@@]12CO[C@@H]1C[C@H](O)[C@@]1(C)C(=O)[C@H](O)C3=C(C)[C@@H](OC(=O)[C@H](O)[C@@H](NC(=O)OC(C)(C)C)c4ccccc4)C[C@@](O)([C@@H](OC(=O)c4ccccc4)[C@H]21)C3(C)C	inactive
Cc1[nH]cnc1CN1CCc2c(c3ccccc3n2C)C1=O	inactive
Cc1onc(-c2ccccc2Cl)c1C(=O)N[C@@H]1C(=O)N2[C@@H]1SC(C)(C)[C@@H]2C(=O)O	inactive
COc1ccc([C@@H]2Sc3ccccc3N(CCN(C)C)C(=O)[C@@H]2OC(C)=O)cc1	inactive
CN(C/C=C/C#CC(C)(C)C)Cc1cccc2ccccc12	inactive
CNS(=O)(=O)CCc1ccc2[nH]cc(C3CCN(C)CC3)c2c1	inactive
CC(C)C1CCC(C(=O)N[C@H](Cc2ccccc2)C(=O)O)CC1 (stereo partly specified)	inactive

Experiment: Primary qHTS for Vero E6 cytotoxicity: counterscreen for inhibitors of SARS-S pseudo-typed particle cell entry (AID 1479150)
Conditions: cell viability; series mostly up to 57.1 µM

Compound	Potency
COC(=O)Nc1nc2ccc(C(=O)c3ccccc3)cc2[nH]1	inactive
CN(C)c1ccc(O)c2c1C[C@H]1C[C@H]3[C@H](N(C)C)C(=O)C(C(N)=O)=C(O)[C@@]3(O)C(=O)C1=C2O	inactive
Cc1cc2c(s1)Nc1ccccc1N=C2N1CCN(C)CC1	inactive
C=C1C[C@@H]2[C@H](CC[C@]3(C)C(=O)CC[C@@H]23)[C@@]2(C)C=CC(=O)C=C12	inactive
COC(=O)N[C@H](C(=O)N[C@@H](Cc1ccccc1)[C@@H](O)CN(Cc1ccc(-c2ccccn2)cc1)NC(=O)[C@@H](NC(=O)OC)C(C)(C)C)C(C)(C)C	inactive
CN1CCN(C2=Nc3cc(Cl)ccc3Nc3ccccc32)CC1	inactive
CC(C(=O)O)c1cccc(C(=O)c2ccccc2)c1 (stereo unspecified)	inactive
NS(=O)(=O)c1cc2c(cc1C(F)(F)F)NCNS2(=O)=O	inactive
O=C1CCc2ccc(OCCCCN3CCN(c4cccc(Cl)c4Cl)CC3)cc2N1	inactive
COCCCC/C(=N\OCCN)c1ccc(C(F)(F)F)cc1	inactive
Cc1cccc(Nc2ccccc2C(=O)O)c1C	inactive
Cc1ccnc2c1NC(=O)c1cccnc1N2C1CC1	inactive
CC(C)(C#N)c1cc(Cn2cncn2)cc(C(C)(C)C#N)c1	inactive
CC(c1cc2ccccc2s1)N(O)C(N)=O (stereo unspecified)	inactive
Cc1nc2n(c(=O)c1CCN1CCC(c3noc4cc(F)ccc34)CC1)CCC[C@H]2O	inactive
CC(C)(C(=O)O)c1ccc(C(O)CCCN2CCC(C(O)(c3ccccc3)c3ccccc3)CC2)cc1 (stereo unspecified)	inactive
COc1nc(N)nc2c1ncn2[C@@H]1O[C@H](CO)[C@@H](O)[C@@H]1O	inactive
Cc1ccsc1C(=CCCN1CCC[C@@H](C(=O)O)C1)c1sccc1C	inactive
Cc1ccc(C(=O)c2cc(O)c(O)c([N+](=O)[O-])c2)cc1	inactive

Compound	Potency
CN1CCC[C@@H]1Cc1c[nH]c2ccc(CCS(=O)(=O)c3ccccc3)cc12	inactive
COc1cc(NC(C)CCCN)c2ncccc2c1 (stereo unspecified)	inactive
CC(N)C12CC3CC(CC(C3)C1)C2 (stereo unspecified)	inactive
Cc1cn([C@H]2C[C@H](N=[N+]=[N-])[C@@H](CO)O2)c(=O)[nH]c1=O	inactive
O=C(c1ccccc1)c1ccc2n1CCC2C(=O)O (stereo unspecified)	inactive
Cc1nccn1CC1CCc2c(c3ccccc3n2C)C1=O (stereo unspecified)	inactive
CC(C)NC[C@@H](O)COc1ccc(CC(N)=O)cc1	inactive
CCC1C(=O)OCC1Cc1cncn1C (stereo unspecified)	inactive
CCOC(=O)[C@H](CCc1ccccc1)N[C@@H](C)C(=O)N1Cc2cc(OC)c(OC)cc2C[C@H]1C(=O)O	inactive
C=C(c1ccc(C(=O)O)cc1)c1cc2c(cc1C)C(C)(C)CCC2(C)C	inactive
Clc1ccc(COC(Cn2ccnc2)c2ccc(Cl)cc2Cl)cc1 (stereo unspecified)	inactive
NC12CC3CC(CC(C3)C1)C2	inactive
CC(=O)O[C@@]12CO[C@@H]1C[C@H](O)[C@@]1(C)C(=O)[C@H](O)C3=C(C)[C@@H](OC(=O)[C@H](O)[C@@H](NC(=O)OC(C)(C)C)c4ccccc4)C[C@@](O)([C@@H](OC(=O)c4ccccc4)[C@H]21)C3(C)C	inactive
Cc1[nH]cnc1CN1CCc2c(c3ccccc3n2C)C1=O	inactive
Cc1onc(-c2ccccc2Cl)c1C(=O)N[C@@H]1C(=O)N2[C@@H]1SC(C)(C)[C@@H]2C(=O)O	inactive
COc1ccc([C@@H]2Sc3ccccc3N(CCN(C)C)C(=O)[C@@H]2OC(C)=O)cc1	inactive
CN(C/C=C/C#CC(C)(C)C)Cc1cccc2ccccc12	inactive
CNS(=O)(=O)CCc1ccc2[nH]cc(C3CCN(C)CC3)c2c1	inactive
CC(C)C1CCC(C(=O)N[C@H](Cc2ccccc2)C(=O)O)CC1 (stereo partly specified)	inactive
